Source: PubChem BioAssay
HP1b chromo inh – blocks HP1-beta chromodomain binding to methylated histone tails; 390,000 compounds, 0.56% hits; AlphaScreen HP1-beta / biotin-H3K9me3 peptide binding; P83916; Potency, µM (titrated, usually from 114 µM), for the others: at the top dose activity change, negative = inhibition, usual class: inhibitors; AID 540317; also: nearly all actives have a fitted effect of over 70% in size
Target sequence (P83916 whole entry, looked up): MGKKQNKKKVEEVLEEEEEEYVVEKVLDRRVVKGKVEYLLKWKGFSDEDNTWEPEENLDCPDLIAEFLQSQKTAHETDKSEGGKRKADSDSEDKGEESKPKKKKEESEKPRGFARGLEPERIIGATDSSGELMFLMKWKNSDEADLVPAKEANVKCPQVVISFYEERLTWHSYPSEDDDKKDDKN
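Compound inhibition of the preformed complex between 50 nM HP1-beta and 50 nM biotinylated H3K9me3 peptide was read by AlphaScreen. Buffer was PBS pH 7.4 with 0.01% Tween-20. Incubations ran 30 min at room temperature, with 10 ug/mL donor/acceptor beads.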
JMJD2A Tudor – JMJD2A Tudor domain (human) inhibition | O75164 | AlphaScreen JMJD2A-Tudor / H3K4me3 peptide binding | Potency, µM (titrated, usually from 114 µM), inactives show top-dose activity change, negative = inhibition, most hits filed as inhibitors | 390,000 compounds, 4.4% hits; also: % is scaled to controls: 0 for no effect and ±100 for the full control effect; nearly all actives have a fitted effect of over 50% in size
PLK1 PBD block – blocks phosphopeptide binding to human PLK1 polo-box domain | Potency, µM, for inactives: max response, negative = inhibition, most hits filed as inhibitors | Plk1 PBD binding of FITC phosphopeptide, fluorescence polarization | P53350 | 360,000 compounds, 2.8% hits | AID 720504; also: series mostly up to about 57 µM; % is scaled to controls: 0 for no effect and ±100 for the full control effect; nearly all actives have a fitted effect of over 65% in size
BAZ2B inh – BAZ2B (human) inhibition | AlphaScreen BAZ2B-H3K14Ac peptide displacement | 360,000 compounds, 4.4% hits | Potency, µM (highest dose often 114 µM), for inactives: at the highest dose activity change, negative = inhibition, most hits filed as inhibitors; also: % is scaled to controls: 0 for no effect and ±100 for the full control effect; nearly all actives have a fitted effect of over 60% in size
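Inhibition is scored as reduced AlphaScreen emission. The BAZ2B/b-H3(5-23)K14Ac complex (50 nM each) in PBS pH 7.4, 0.01% Tween-20 meets compound (up to 110 uM) for 30 min at RT before bead addition.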
Sfp inh – blocks B. subtilis Sfp PPTase activity; Q9F4F7; Biochemical Sfp PPTase activity, qHTS; Potency, µM, without a hit: largest response in the series, negative = inhibition, hits mostly inhibitors; 310,000 compounds, 3.5% hits;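 also: the enzyme is Sfp with the accession as filed and its product quenches rhodamine fluorescence; 0% = enzyme reaction without inhibitor and -100% = no enzyme wells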
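Buffer: 50 mM Hepes-Na pH 7.6, 10 mM MgCl2, 0.01% Nonidet P-40, 0.01% BSA. Enzyme 15 nM, pre-exposed to compound 15 min; substrates then added and fluorescence change tracked over 30 min.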
G9a inh – inhibitors of human histone lysine methyltransferase G9a. G9a H3K9 monomethylation, AlphaScreen, 2 h. Potency, µM (series often up to 102 µM), without a hit: top-dose activity, negative = inhibition, usual class: inhibitors. 350,000 compounds, 8.8% hits. AID 504332; also: % is scaled to controls: 0 for no effect and ±100 for the full control effect; nearly all actives have a fitted effect of over 75% in size
Target sequence (Q96KQ7 913-1193 limits assumed): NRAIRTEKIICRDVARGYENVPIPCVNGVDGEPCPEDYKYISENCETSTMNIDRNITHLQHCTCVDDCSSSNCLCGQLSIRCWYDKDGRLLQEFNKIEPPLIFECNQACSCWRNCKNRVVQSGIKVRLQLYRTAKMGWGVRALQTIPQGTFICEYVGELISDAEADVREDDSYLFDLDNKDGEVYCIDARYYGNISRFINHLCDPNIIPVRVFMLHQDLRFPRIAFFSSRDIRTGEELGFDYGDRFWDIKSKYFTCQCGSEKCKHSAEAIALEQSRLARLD
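Enzyme 20 nM + cpd, 15 min RT; add b-H3K9 pep 500 nM / SAM 20 uM; 2 h RT; anti-H3K9me1 Ab 0.5 ug/mL + SA donor / anti-rabbit acceptor beads 20 ug/mL each, 10 min; AlphaScreen read.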
* = called active by the depositor; ? = inconclusive; . = no result shown; [ ] = dose if it differs, or a comment. Sampled rows, rich in hits. Any-hit rate of the full collection: about 12%. Calls follow the shape of the dose curve; as a rule, active = well fitted curve in the direction sought with a large enough effect; inconclusive = small, poorly fitted or top-dose-only effect, or another doubt; inactive = no such curve, though single readings can be large; an effect the other way counts as inactive or inconclusive. Potency is read from the fitted curve at half-maximal effect.

SMILES | HP1b chromo inh | JMJD2A Tudor | PLK1 PBD block | BAZ2B inh | Sfp inh | G9a inh
CC1(C(=O)NCc2ccc(F)c(F)c2)Cc2c(-c3ccccc3)ccnc2O1 (stereo not given) | . | . | -13% | . | . | .
Cc1ccc(N=c2sc(C)c(C)n2C)cc1 | -7% | ? | -8% | ? | -9% | 45µM*
CCc1cccc(C)c1NC(=O)C1C2CCC(O2)C1C(=O)O (stereo not given) | 23% | -1% | 4% | 0% | 19% | 23%[59 µM]
Cc1ccccc1NC(=O)Nc1cccs1 | 7% | -26% | -5% | -36% | 22µM* | ?
O=C(Nc1ccc(N2CCCCC2)cc1)c1ccccn1 | ? | ? | -18% | ? | 1% | 45µM*
O=Nc1c(O)n(Cc2ccccc2)c2ccccc12 | 5% | -20%[11.4 µM] | -11% | -21% | 9% | -2%
COc1cc(OC)c(NC(=O)C2CCN(S(=O)(=O)c3c(C)noc3/C=C/c3c(C)cc(C)cc3C)CC2)cc1Cl | 22%[57 µM] | -9% | . | -1% | . | 6%[59 µM]
O=C(CN1C(=O)NC2(CCc3ccccc32)C1=O)Nc1ccccc1Cl (stereo not given) | 55% | -12% | -2% | . | . | .
CCn1c(NCc2ccc(OC)c(OC)c2)nc2ccccc21 | 29% | -4% | . | -2% | . | -42%[59 µM]
CCN1C(=O)c2ccccc2Sc2ccc(C(=O)NCCCN(CC(C)C)CC(C)C)cc21 | 13% | 3% | -2% | 5% | -3% | 33%
O=C(Nc1cccc(Cl)c1)Nc1ccccc1-n1ccnc1 | 29% | -11% | -9% | -12% | -4% | .
O=C(OCn1ncc(Br)c(Br)c1=O)c1ccc(F)cc1 | 32% | -10% | 9.5µM* | 0% | 50µM* | -25%[12.7 µM]
NC(CC(=O)Nc1ccc(Oc2cc(F)c(F)cc2Br)cc1)C(=O)O (stereo not given) | . | . | . | . | -13% | .
CC(=O)C1=C(O)C(=O)N(Cc2ccco2)C1c1ccccc1 (stereo not given) | 8% | ? | 2% | ? | 56µM* | 50µM*
CSC[C@H]1CN(Cc2ccccc2)C(=O)[C@@H]1CC(=O)Nc1ccc(Br)cc1 | . | . | 6% | . | . | .
NS(=O)(=O)c1ccc(CNC(=O)CCCSc2ccccc2)cc1 | -9% | ? | 30µM* | 1% | 9% | -42%
CCn1cc(C(=O)OCC(=O)Nc2ccc(F)cc2F)c(=O)c2ccc(C)nc21 | 46% | -16% | . | -6% | . | ?
COc1ccc(N2CCN(C(c3cc(OC)ccc3OC)c3nnnn3CC3CCCO3)CC2)cc1 (stereo not given) | 0% | 79µM* | -29% | 50µM* | 15% | 14µM*
CCOc1ccccc1CN(Cc1ccco1)S(=O)(=O)c1ccc(-n2cnnn2)c(OC)c1 | -1% | -33% | 0% | -2% | 9% | 8.9µM*
Cn1c(=O)c2nc(SCc3ccccc3)n(C)c2n(C)c1=O | 13%[57 µM] | -4% | -14% | . | . | .
CC(/C=C/c1ccccc1)=N\Nc1nc2c(c(=O)[nH]c(=O)n2C)n1CCO | 35% | -5% | -7% | -14% | 40µM* | ?
